From PubChem
Shown are actives, neighbours in structure and some others; about 3.2% of the full set was active somewhere.
USP2a block – blocks human ubiquitin-specific protease USP2a. 0.01% of 330,000 active. USP2 core, Ub-CHOP2 coupled fluorogenic reporter, 485/531. Potency, µM (series often up to 38.3 µM), inactives show top-dose activity change, negative = inhibition, most hits filed as inhibitors. AID 463254;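 also: potency is read from the fitted curve at half-maximal effect; plate controls were DMSO wells for no effect and full inhibition by NEM control for full effect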
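Deubiquitinase activity read as fluorescence (485/531 nm) after Ub-CHOP2 cleavage activates the enterokinase reporter on its substrate; USP2 core 10nM, Ub-CHOP2 and substrate 25nM each, 30min compound preincubation then 60min RT; data normalized to NEM, curves fitted.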
FBPA coupling cs – coupling enzyme interference in Giardia aldolase counter-screen. coupling enzyme system counterscreen, AmpLite Red fluorescence. activity change, negative = inhibition, % at 58.2 µM, hits read low. 0.67% of 290,000 active. AID 2472; in the data active = activity change below about -30%
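Compounds tested against the coupling enzymes alone at 57.5 uM final; readout was AmpLite Red fluorescence (525/598 nm) after 20 min at RT.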
GALK inh – blocks human galactokinase activity; Purified GALK, Kinase-Glo residual ATP luminescence; Potency, µM (highest dose often 57.5 µM), inactives show top-dose activity change, negative = inhibition, hits mostly inhibitors; 0.007% of 270,000 active; also: potency is read from the fitted curve at half-maximal effect
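The enzyme phosphorylates galactose (100 uM) using ATP (35 uM); inhibition is detected as higher residual ATP, quantified by bioluminescence after 1 h reaction at room temperature, pH 8.0.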
PLK1 PBD block – inhibitors of human PLK1 polo-box domain binding | P53350 | Plk1 PBD binding of FITC phosphopeptide, fluorescence polarization | Potency, µM, for the others: max response, negative = inhibition, actives largely listed as inhibitors | 2.8% of 360,000 active | AID 720504; also: potency is read from the fitted curve at half-maximal effect; series mostly up to about 57 µM; nearly all actives have a fitted effect of over 65% in size
USP1 inh – inhibitors of human USP1/UAF1 deubiquitinase | Potency, µM (titrated, usually from 57.1 µM), inactives show top-dose activity change, negative = inhibition, actives largely listed as inhibitors | recombinant USP1/UAF1, Ub-Rhodamine cleavage fluorescence | O94782 | AID 743255 | 0.23% of 390,000 active; also: potency is read from the fitted curve at half-maximal effect; nearly all actives have a fitted effect of over 60% in size
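USP1/UAF1 complex at 1 nM was preincubated with compound for 15 min at room temperature, then Ub-Rho substrate (150nM final) was added. Fluorescence (480/540 nm) was read kinetically, 6 reads every 60 seconds.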
VDR inhibitor – vitamin D3 receptor (human) inhibition; AID 504847; Potency, µM, without a hit: max response, negative = inhibition, hits mostly inhibitors; 0.93% of 400,000 active; VDR-SRC2-3 peptide fluorescence polarization, 2 h; also: potency is read from the fitted curve at half-maximal effect
Target sequence (P11473 whole entry, looked up): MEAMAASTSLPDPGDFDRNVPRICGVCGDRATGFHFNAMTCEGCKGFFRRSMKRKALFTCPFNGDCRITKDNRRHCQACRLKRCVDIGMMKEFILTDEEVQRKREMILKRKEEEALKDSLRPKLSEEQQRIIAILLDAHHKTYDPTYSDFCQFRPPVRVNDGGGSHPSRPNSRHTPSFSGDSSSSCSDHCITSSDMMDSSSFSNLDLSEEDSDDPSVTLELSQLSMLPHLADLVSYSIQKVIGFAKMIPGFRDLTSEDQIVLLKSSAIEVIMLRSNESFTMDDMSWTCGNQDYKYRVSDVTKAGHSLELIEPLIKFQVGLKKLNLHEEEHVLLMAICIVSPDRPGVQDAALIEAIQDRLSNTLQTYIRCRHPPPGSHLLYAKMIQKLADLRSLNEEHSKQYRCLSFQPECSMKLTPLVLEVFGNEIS
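VDR–SRC2-3 interaction, FP format. Cmpds 23 nl via pintool, brief spin, 2 h ambient incubation.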
Active calls of the source: *; ? = inconclusive; / = no result shown. Unless noted, calls follow the shape of the dose curve; as a rule, active = well fitted curve in the direction sought with a large enough effect; inconclusive = small, poorly fitted or top-dose-only effect, or another doubt; inactive = no such curve, though single readings can be large; an effect the other way counts as inactive or inconclusive. Unless noted, % is scaled to controls: 0 for no effect and ±100 for the full control effect.

SMILES | USP2a block | FBPA coupling cs | GALK inh | PLK1 PBD block | USP1 inh | VDR inhibitor
Cn1nc(C(=O)NCCc2ccc(S(N)(=O)=O)cc2)c2c1-c1ccccc1S(=O)(=O)C2 | 1% | 0 | 9% | 1% | -17% | -7%
CC1CCN(C(=S)c2ccc(N(C)C)cc2)CC1 | 4% | 2 | 1% | 30µM* | -12% | -4%
CC(C)Cn1c(NCCN(C)C)nc2c1c(=O)[nH]c(=O)n2C | -1% | 3 | 0% | -8% | -12% | -2%
CCOC(=O)c1cccc(NC(=O)c2cc3cc4cc(OC)ccc4nc3s2)c1 | / | / | / | / | -18% | 5%
O=C(NCCN1C(=O)CSC1=O)C1CC(=O)N(c2ccccc2)C1 (centres undefined) | ? | 4 | 2% | -6% | -8% | 10%
COc1ccc(C(=O)CCN2CCN(c3ccccc3F)CC2)cc1 | 0% | 1 | 2% | 11µM* | -10% | 22µM*
C[C@@H]1CCC[C@]2(O[C@H](CCO)C[C@@H](O)[C@@H]2O)O1 | / | / | / | / | 6% | -13%
COCCN1CCn2c(nc3cc(NC(=O)NC4CCCCC4)ccc32)C1 | 3% | -31* | 0% | -22% | -14% | -5%
O=C(O)CN1C(=O)/C(=C\c2ccccc2OCc2ccc(Cl)cc2)SC1=S | 0% | 15 | 2% | 30µM* | ? | ?
CCCCNC(=O)C[C@@H]1C[C@@]2(C(=O)OCC)CCC=C2N(Cc2ccccc2)C1=O | / | / | / | -9% | / | /
CN(CC(=O)Nc1ccc([N+](=O)[O-])cc1Br)Cc1c(F)cccc1Cl | -1% | -1 | 0% | 27µM* | -24% | -21%
CCOC(=O)c1c(N2C(=O)Nc3cc(Cl)c(Cl)cc3N2O)sc2c1CCCCC2 | -20% | 13 | 1% | 13µM* | -7% | ?
CC(=O)Nc1cccc(NC(=S)Nc2ccc(F)c(Cl)c2)c1 | 1% | -1 | -4% | 30µM* | -12% | -4%
O=C(CN1C(=O)N/C(=C\c2ccccc2OCc2ccc(C(=O)O)cc2)C1=O)Nc1ccccc1F | 0% | 0 | -9% | ? | ? | -6%
O=C1N=C(N2CCCCC2)S/C1=C\c1ccc(Cl)cc1 | 2% | 2 | 7% | -7% | -11% | -4%
[N-]=[N+]=NC[C@H](Cc1ccccc1)N1CC[C@@H](NC(=O)OCc2ccccc2)CCC1=O | 0% | 2 | / | -8% | -16% | -16%
O=S(=O)(Nc1cccc(Cl)c1)c1ccc2oc(=S)[nH]c2c1 | 10% | 12 | 0% | 34µM* | -4% | ?
CCOc1ccc(C(C(=O)NCCC(C)C)N(CCO)C(=O)c2snc(C(N)=O)c2N)cc1 (centres undefined) | 0% | 1 | 1% | -16% | -18% | -1%
CC(=O)N1c2ccc(S(=O)(=O)NCCC(=O)NCc3ccc(F)cc3)cc2CC1C (centres undefined) | 3% | 0 | 7% | 30µM* | -12% | ?
CC(C)Nc1ccc(Nc2ccnc3cc4ccccc4cc23)cc1 | 3% | -3 | 5% | 2% | -5% | -16%
CC(=O)Cc1cc(O)c2ccccc2c1OC(=O)c1ccccc1 | 7% | -20 | 0% | -12% | -16% | 7%
O=C(Nc1cccc(F)c1)C1CC(=O)N(c2ccc(Br)cc2)C1 (centres undefined) | 3% | 3 | 0% | 30µM* | -18% | -20%
O=C(Nc1sc2c(c1C(=O)O)CCC2)c1ccc(F)cc1 | 4% | 1 | 1% | -23% | -20% | 2%
COc1cccc2c1C(=O)C=C(C)C2=O | 2% | -39* | -4% | -7% | ? | 40µM*
O=C(Nc1ccc(S(=O)(=O)N2CCOCC2)cc1)c1ccc(Cl)c([N+](=O)[O-])c1 | / | / | / | 27µM* | -17% | -17%
SMILES | USP2a block | FBPA coupling cs | GALK inh | PLK1 PBD block | USP1 inh | VDR inhibitor
CC(C)NS(=O)(=O)c1ccc(CCC(=O)N2CCC(C(N)=O)CC2)cc1 | 0% | -31* | 1% | 5% | -7% | 15%
Brc1ccc(CSc2ncn[nH]2)cc1 | 1% | -3 | 1% | -6% | -3% | 5%
COc1ccc(C2=CC3=C(Br)C(=O)C(C)(O)C(=O)C3=CO2)cc1 (centres undefined) | 4% | -3 | 4% | ? | 35µM* | ?
COc1ccc2nc3ccccc3[n+]([O-])c2c1 | / | / | / | 12µM* | ? | -7%
CCOC(=O)/C=C/CCC/C=C/C(=O)c1ccccc1 | / | 1 | / | / | / | 8.9µM*
CCNc1cc(O)ccc1C | 19% | / | / | -16% | ? | 79µM*
COc1ccc2c(c1)OC/C(=C/c1ccc(OC)c(OC)c1)C2=O | / | 0 | / | / | / | 22µM*
CCCCOC(=O)C1=C(C)NC(=O)NC1c1cc2c(cc1Br)OCO2 (centres undefined) | 1% | 3 | -3% | -5% | -16% | ?
CN(C)c1ccc(-c2cncnc2Nc2ccc(F)cc2)cc1 | / | -22 | / | / | / | 45µM*
C=CCOc1ccccc1C(=O)/C=C1/C(=O)Nc2ccccc21 | -1% | -1 | -6% | ? | -18% | 22µM*
O=C(NCc1ccc(OC(F)(F)F)cc1)c1cccc2c1C(=O)c1ccc(N3CCCC3)cc1S2(=O)=O | -2% | / | / | 23% | 17% | -12%
COCCCNC(=O)/C(C#N)=C/c1cc(C)[nH]c1C | 11% | 0 | 0% | 0% | -19% | -12%
COc1ccccc1-c1ccc(/C=C2/C=C(C)OC2=O)o1 | -2% | -9 | / | ? | -18% | ?
N#CC1=C(N)NC(=S)C(C(N)=O)C1c1ccc([N+](=O)[O-])cc1 (centres undefined) | 0% | 5 | 2% | 27µM* | -1% | 79µM*
Cc1ccc(NC(=O)c2ccc(NC(=O)N3CCSc4ncccc43)cc2)cc1Cl | / | / | / | / | ? | 9%
O=C1OC(Nc2nccs2)c2ccccc21 (centres undefined) | 2% | 2 | 5% | 24µM* | -9% | ?
O=C(Cc1ccc(Cl)cc1Cl)Nc1cccc(S(=O)(=O)Nc2ccccc2F)c1 | -2% | 2 | 0% | 1.2µM* | -3% | ?
COc1cccc(C(=O)N(C)CC2CCN(CCc3cccc(C(F)(F)F)c3)CC2)c1 | 2% | 1 | 4% | 1% | -13% | -11%
CC(C)CCNC(=O)c1cc2cc(S(=O)(=O)N3CCCCC3)ccc2n1C | / | / | / | / | 1% | 9%
COc1cc(C(=S)N2CCC(C)CC2)ccc1O | 1% | 3 | 0% | 24µM* | -19% | -24%
